Experimental data reported in PubChem BioAssay (NCI).
This is part of a sample that, as a whole, favours compounds with a hit. Of some 83,000 tested, about 20% had one in any assay.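 The endpoint reported here, percent growth, reads 100 for growth as untreated, 0 for no net growth and -100 for all cells dead.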 Unmarked numbers belong to inactive results. Activity calls are given as the source filed them. The calls were made as follows: active = growth percent below 10; inactive = the rest.

tested on: HL-60(TB) leukemia; test: NCI-60 one-dose screen, 48 h (100 = growth as untreated, 0 = no growth, -100 = all killed); conditions: 10 µM unless noted

Row | SMILES | growth
1 | Cc1ccc(C)n1/C=C/n1c(C)ccc1C | 128%
2 | OCCn1cccn1 | 99.2%
3 | CCN(CC)CCNc1ncnc2c1cnn2-c1ccc(Cl)cc1 | 39.1%
4 | CCCCC(CC)CN=C(N)NC(N)=NCCCCCCN=C(N)NC(N)=NCC(CC)CCCC (configuration not stated) | -76.8% (active)
5 | Cc1ccc(Cc2cnc(NC(=O)c3ccc4noc(-c5ccccc5)c4c3)s2)cc1 | 97.7%
6 | O=C1Nc2c(ccc(Cl)c2Cl)/C1=C\c1cc(C(F)(F)F)cc(C(F)(F)F)c1 | -29.3% (active)
7 | CCC(=O)OCc1cccc(OC)c1 | 53.7%
8 | O=C(N/N=C/c1ccc(Cl)cc1)c1[nH]c2ccc(Cl)cc2c1-c1ccccc1 | 13%
9 | COc1ccc(-c2nc3ccc(C)cc3c3c2c(=O)n(C)c(=O)n3C)cc1OC | 98.1%
10 | CCCCCCCCCCCCCCCC1=NCC[N+]1(CCO)CCO | 44.9%
11 | Cc1ccc(C2SCC(=O)N2Cc2ccccc2)cc1 (configuration not stated) | 96.1%
12 | C/C(CC(C)C)=N/NC(N)=S | 86.5%
13 | COc1ccc(C(=O)c2cc(C)c(OC)c(C)c2)c(OC)c1N(C(=O)CCl)C(=O)CCl | -42.3% (active)
14 | CN(C)Cc1cc(C(C)(C)CC(C)(C)C)ccc1O | 94.4%
15 | C=C1C(=O)O[C@H]2[C@H]1CC/C(CNC(=O)c1c[nH]c3ccc(F)cc13)=C\CC[C@@]1(C)O[C@@H]21 | -35% (active)
16 | Clc1ccc(Nc2nnc(CNc3ccccc3)c3ccccc23)cc1 | -13.4% (active)
17 | COc1cc2c(cc1NC(=O)C(F)(F)F)-c1ccc(NC(=O)C(F)(F)F)cc1C2 | 99.3%
